Assay outcomes: PubChem, National Center for Advancing Translational Sciences (NCATS)
Hits are enriched below; roughly 20% of the tested compounds scored in any of these assays.
Shiga toxin inh – Shiga toxin inhibition; AID 2315; Vero cells, Shiga toxin protein synthesis inhibition reporter; hit rate 9.2% among 290,000; inhibition, % at 38.7 µM; in the data active = inhibition mostly above about 28%, no sharp cut-off; inactive = mostly below about 43%
Pf growth 96h – P. falciparum growth inhibition at 96 hours. Potency, µM (doses to about 28.7 µM), usual class: inhibitors. hit rate 6.9% among 320,000. P. falciparum luciferase reporter growth, 96 h
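Two parasite generations (96 h, 37 C, 5% CO2) of compound exposure in infected erythrocytes (0.05% parasitemia, 2% hematocrit). Luciferase-reporter P. falciparum; decreased luminescence indicates inhibited growth, aimed at apicoplast-acting delayed death.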
Pf growth 48h – P. falciparum growth inhibition at 48 hours (one generation); P. falciparum luciferase growth in erythrocytes, 48 h; Potency, µM (series often up to 28.7 µM), usual class: inhibitors; hit rate 5.9% among 310,000; AID 504832
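Luciferase-expressing parasites in RBCs, 2% Hct / 0.1% parasitemia final; RPMI 1640 + 0.5% Albumax; 37 C, 5% CO2, one generation; luminescence read-out, lower signal = inhibition.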
CHX counter – counter-screen for Shiga toxin inhibitors: cycloheximide protein synthesis inhibition; cell reporter, cycloheximide protein synthesis inhibition counterscreen; max response, %; hit rate 12% among 300,000; in the data active = max response mostly above about 13%, no sharp cut-off; inactive = mostly below about 14%; also: read at 38.3 µM for the half of the compounds with a filed dose
HCMV inh – inhibitors of human cytomegalovirus; activity change, negative = inhibition, % at 57.5 µM; AID 1259415; HFF cells, HCMV-luciferase reporter, 72 h; active compounds read low; hit rate 4.5% among 410,000; in the data active = activity change below about -60%; inconclusive = no clear call, values can overlap the other calls; inactive = above about -39%
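Two compound doses tested in HFFs infected with HCMV-luciferase, MOI 1 PFU/cell, 72 h at 37C. Lysate luminescence read with OneGlo; data normalized against buffer-only and 10uM Salinomycin inhibitor controls.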
Large screens that a line does not name were inactive. Unless noted, calls follow the shape of the dose curve; as a rule, active = well fitted inhibition curve with a large enough effect; inconclusive = small, poorly fitted or top-dose-only effect, or another doubt; inactive = no such curve, though single readings can be large or run the other way.

Cc1ccc(C(=O)Nc2ccc(F)cc2F)o1	CHX counter 44 (no result: Pf growth 48h)
CCn1cnc2c(oc3ccccc32)c1=O	CHX counter 24
COc1cccc(C(=O)NCC(=O)N/N=C(C)\C=C\c2ccccc2)c1	Pf growth 96h inconclusive
O=C(N/N=C/c1cccs1)C(=O)N1CCCC1	CHX counter 28
COc1ccc2c(c1)c1c(c(=O)n(-c3ccc(F)c(Cl)c3)c(=O)n1Cc1cccc(C)c1)n2C	none (no result: Shiga toxin inh, Pf growth 96h, Pf growth 48h, CHX counter)
CCSc1nc(-c2ccc(OC)cc2)cc(-c2ccccc2)c1C#N	Pf growth 96h 13µM (no result: Pf growth 48h)
[O-]/C(=C(\C(=S)NCCN1CCOCC1)[n+]1ccccc1)c1ccc(Cl)s1	Pf growth 96h inconclusive
COc1cccc(C(O)c2nc(-c3cccc(NC(C)=O)c3)cs2)c1 (stereo unspecified)	none (no result: Shiga toxin inh, Pf growth 96h, Pf growth 48h, CHX counter)
COc1ccc(OC(=O)Nc2ccccc2)cc1	Shiga toxin inh 98, CHX counter 32 (no result: Pf growth 96h)
CSc1nc(NCC(C)C)c2c3c(sc2n1)CN(C)CC3	Pf growth 96h 3.3µM, Pf growth 48h inconclusive
CCOC(=O)C1C(=O)C=C(c2ccc(C)cc2)CC1c1cccc([N+](=O)[O-])c1 (stereo unspecified)	Pf growth 96h 6.6µM, Pf growth 48h inconclusive, HCMV inh inconclusive
Cc1cccc(C(=O)N[C@H](C(=O)Nc2ccc(C)c(S(=O)(=O)N(C)C)c2)C(C)C)c1	Pf growth 96h inconclusive, Pf growth 48h inconclusive
COc1ccc(N2CCN(C(=O)COc3ccc(S(=O)(=O)N4CCOCC4)cc3C)CC2)cc1	Pf growth 96h inconclusive
O=C(Nc1nc(-c2ccncc2)cs1)C1c2ccccc2Oc2ccccc21	Pf growth 96h inconclusive, Pf growth 48h inconclusive
O=S(=O)(c1ccc2oc(=S)[nH]c2c1)N1CCCCC1	none
Cc1ccc(N/C(SCc2ccccc2C)=C(/C#N)C(=O)NCc2ccco2)cc1C	Pf growth 96h inconclusive, Pf growth 48h inconclusive
C=C1C(=O)c2sccc2C(c2ccc(OC)c(OC)c2)C1COC(C)=O (stereo unspecified)	HCMV inh -102 (no result: Shiga toxin inh, Pf growth 96h, Pf growth 48h, CHX counter)
CCOc1ccccc1N1CCN(C(=O)NC(C)c2ccc(F)c(F)c2)CC1 (stereo unspecified)	Pf growth 48h inconclusive
CC(C)c1ccc(-n2cnn(-c3ncccc3[N+](=O)[O-])c2=O)cc1	Shiga toxin inh 77, CHX counter 34
O=C(COc1ccc([N+](=O)[O-])cc1)Nc1ccc(C(=O)NCc2cccnc2)cc1	Pf growth 48h inconclusive
Cc1cc(C)n(-c2ncccc2[N+](=O)[O-])n1	none
CCC[C@H]1[C@@H](NS(=O)(=O)c2ccc([N+](=O)[O-])cc2[N+](=O)[O-])CC[C@@]23CCCN2C(=O)CCC[C@@H]13	none (no result: Shiga toxin inh, Pf growth 96h, Pf growth 48h, CHX counter)
Cc1nc2ccccc2c(=O)n1-c1ccc(F)cc1	none
COc1ccc(-c2cc3nc(CCl)[nH]c(=O)c3s2)cc1	Pf growth 96h inconclusive, Pf growth 48h inconclusive
COc1ccc(CCNC(=O)Cn2c(C)c3cnn(-c4ccccc4)c(=O)c3c2C)cc1OC	none (no result: Shiga toxin inh, Pf growth 96h, Pf growth 48h, CHX counter)
O=C(Nc1cccnc1)c1sc2cccc(F)c2c1Cl	Shiga toxin inh 47, Pf growth 96h inconclusive, CHX counter 38
CC(c1ccccc1)N1C(=O)c2cccnc2C1=O (stereo unspecified)	Pf growth 96h inconclusive
O=S(=O)(Nc1ccc2c(c1)oc1ccccc12)N1CCCC1	CHX counter 20
CN(C)S(=O)(=O)c1cccc(-c2csc(N/N=C/c3ccco3)n2)c1	Pf growth 48h inconclusive, CHX counter 14
COCCNc1nc(SC)nc2sc3c(c12)CCN(C)C3	Pf growth 96h inconclusive
COc1cccc(CNC(=O)CCCN2C(=O)CCn3nc(-c4cccn4C)cc32)c1	none (no result: Shiga toxin inh, Pf growth 96h, Pf growth 48h, CHX counter)
CCOc1ccc(NC(=O)CCC(=O)N/N=C/c2ccc3c(c2)OCO3)cc1	Pf growth 96h inconclusive, CHX counter 23
CC(C)(C)[C@H]1C=C(C(=O)N2CCN(Cc3ccc4c(c3)OCO4)CC2)O[C@@H](OCc2ccc(CO)cc2)C1	Pf growth 96h inconclusive, Pf growth 48h 10µM
O=C(CN1CCCCCC1)N/N=C/c1cccs1	none (no result: Pf growth 48h)
Cn1c(COc2ccccc2)nnc1SCC(=O)NC1CCCC1	none
COc1cc(NCCCCC(C)N)c2nccc(C)c2c1 (stereo unspecified)	HCMV inh -71 (no result: Shiga toxin inh, Pf growth 96h, Pf growth 48h, CHX counter)
O=S(=O)(c1ccccc1F)N1CCc2ccccc2C1	none
CC(C)c1ccc(C2=C(O)c3ccccc3C(=O)C2=O)cc1	Pf growth 48h 1.5µM
CC(C)[C@]1(c2ccc(Cl)cc2)ON(c2ccccc2C(F)(F)F)C1=O	Pf growth 96h 1.7µM, Pf growth 48h 1.9µM (no result: Shiga toxin inh, CHX counter, HCMV inh)
Cc1cc(C)n2nc(-c3cnn(C)c3C(F)(F)F)c(Cl)c2n1	Pf growth 96h inconclusive
Cc1cc(NC(=O)CCS(=O)(=O)c2cc3c4c(c2)CCN4C(=O)CC3)ccc1Br	none (no result: Shiga toxin inh, Pf growth 96h, Pf growth 48h, CHX counter)
COc1ccc(C(=O)Nc2ccccc2C(=O)NC(Cc2ccc(O)cc2)C(=O)NNC(=O)c2ccncc2)cc1 (stereo unspecified)	Pf growth 48h 12µM
COc1cc(NC(=O)Nc2ccc(Cl)c(Cl)c2)c(C(=O)O)cc1OC	HCMV inh inconclusive
COc1ccc(C(=O)n2c(-c3ccco3)nc3ccccc32)cc1	Pf growth 96h 2.1µM, CHX counter 31
CC(=O)N1CCCN(Cc2nc(C3(c4ccc(C)cc4)CCCC3)no2)CC1	none
CC(=O)NC(c1ccccc1)c1nc(-c2cccc(F)c2)cs1 (stereo unspecified)	none (no result: Shiga toxin inh, Pf growth 96h, Pf growth 48h, CHX counter)
O=C1CSC(c2c(F)cccc2Cl)N1c1cccc(F)c1 (stereo unspecified)	Pf growth 96h 12µM, Pf growth 48h inconclusive
CC(=O)Nc1ccc(NC(=O)Oc2ccccc2)cc1	Pf growth 96h inconclusive
NC(=O)c1cccc(NC(=O)Nc2ccc(Cl)cc2)c1	Pf growth 96h inconclusive, CHX counter 19
COc1cc(OC)c2c(-c3ccccc3)cc(=O)oc2c1C(CC(=O)N1CCOCC1)c1ccc2c(c1)OCO2 (stereo unspecified)	Pf growth 96h inconclusive, Pf growth 48h inconclusive, HCMV inh -94
COc1ccc(C(C)(C)C)cc1NC(=O)OC[C@@H]1CSCCS(=O)(=O)N1	none (no result: Shiga toxin inh, Pf growth 96h, Pf growth 48h, CHX counter)
CCCCOC(=O)CSC1=C(C#N)C(c2cccnc2)C(C(=O)OCC)=C(c2ccccc2)N1 (stereo unspecified)	Pf growth 96h inconclusive, Pf growth 48h inconclusive, HCMV inh inconclusive
Cc1ccc(S(=O)(=O)CC(=O)Nc2nc(-c3ccccc3)cs2)cc1	none (no result: Pf growth 48h)
CCN(CC)C(=O)C1=C(C)N(CCCOC)C(=O)C(CC(=O)NCCN2CCOCC2)C1 (stereo unspecified)	none (no result: Shiga toxin inh, Pf growth 96h, Pf growth 48h, CHX counter)
Cc1ccc(/C=N/NC(=O)C2COc3ccccc3O2)s1 (stereo unspecified)	HCMV inh -76 (no result: Shiga toxin inh, CHX counter)
CCN(C(=O)Cc1c(C(=O)O)n(C)c2ccccc12)c1cccc(C)c1	none
CCc1ccc(N2NC(=O)/C(=C/C=C/c3ccco3)C2=O)cc1	none
CCCc1ccc2oc(C(=O)NCCc3nc(C(=O)OCC)cs3)c(C)c2c1	Shiga toxin inh 50, CHX counter 32
CC1CCN(c2c(NCc3ccc(C(=O)NCCc4ccc(Cl)cc4)cc3)c(=O)c2=O)CC1	Pf growth 96h 8.28µM, Pf growth 48h inconclusive, HCMV inh inconclusive
O=S(=O)(c1ccc2oc(=S)[nH]c2c1)N1CCOCC1	Pf growth 96h 8.3µM, Pf growth 48h inconclusive, HCMV inh inconclusive (no result: Shiga toxin inh, CHX counter)
COc1ccc(NC(=O)Cn2c(=O)oc3ccccc32)cc1	HCMV inh inconclusive
